Reference: PMC12136788
In all, about 5,800 sequences were measured (“enrichment r”: median about 0.68, highest 2% from about 11 on). Not all results are given here.

T1: UNK ZnF1-6 (called full-length) (human, UniProt Q9C0B0 30-357)
T1 sequence: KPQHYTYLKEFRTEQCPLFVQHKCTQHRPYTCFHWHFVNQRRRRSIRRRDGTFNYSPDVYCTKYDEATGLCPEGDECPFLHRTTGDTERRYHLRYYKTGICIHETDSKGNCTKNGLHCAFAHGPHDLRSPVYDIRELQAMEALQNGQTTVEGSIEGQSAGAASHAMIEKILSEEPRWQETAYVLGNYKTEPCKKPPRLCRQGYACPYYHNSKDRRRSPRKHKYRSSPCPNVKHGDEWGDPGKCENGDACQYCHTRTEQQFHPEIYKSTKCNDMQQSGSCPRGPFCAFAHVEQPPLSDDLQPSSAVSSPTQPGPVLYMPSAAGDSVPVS

B1: chr1:71064632:71064733:-|3pUTR|ENSG00000132485|msi1|total|mutant (ssRNA)
RNA: GGGAGUUCUACAGUCCGACGAUCGCUAAGACAGGAUUACCCCGGCUUGCCUGAACUUUGGGCAUGGAAGAAAGACUGGAAACCCGUUGGAAACAACAUACUUAUGGAAAAGAAAGUCAGCCUUUUUAUGCUGUUAACAGAUGUCAACAGAGGAUUGAGCAUCA
B2: chr1:183142599:183142700:+|CDS|ENSG00000135862|msi1|FALSE|unique (ssRNA)
RNA: GGGAGUUCUACAGUCCGACGAUCAACGAGAUUGAAGGCACCCUAAACAAAGCCAAAGAUGAAAUGAAGGUCAGCGAUCUUGAUAGGAAAGUGUCUGACCUGGAGAAUGAAGCCAAGAAGCAGGAGGCUGCCAUCAUGGACUAUCAACAGAGGAUUGAGCAUCA
B3: chr1:23091194:23091296:-|CDS|ENSG00000169641|unk|FALSE|unique (ssRNA)
RNA: GGGAGUUCUACAGUCCGACGAUCCUCCAGAAGGACCCAAAGUAGCCUCACUGUGUCAGAGGUGCUUACCCGUCGGAAUCGGGUAGGAGACACCAUCACUGUCGCAGCCUGGAACCACUCAGCAAGCAUGGUGAGUUCCAGCCUCAACAGAGGAUUGAGCAUCA
B4: ENSG00000160209:stop:overlap|stop_codon|ENSG00000160209|stop_codon|NA|stop_codon (ssRNA)
RNA: GGGAGUUCUACAGUCCGACGAUCCCUUGACCUCCUGGGCUGAAGCAAUCUUUCUGCCUCCACCUCCCGAGUGGCUGGGACUAUAGUUGUGCACCAGCACGCCCACCUCCUGCCCAGGGUUGUUACUGGGGUGGUCACGUGGGCCAACAGAGGAUUGAGCAUCA
B5: chr1:212100457:212100572:+|CDS|ENSG00000143476|unk|FALSE|unique (ssRNA)
RNA: GGGAGUUCUACAGUCCGACGAUCAGAAGAGGCUCUGUCUCCUCCGUCUCUCCCAAGCCACCUUCAUCUUUCAAGAUGUCGAUUAGAAACUGGGUGACCCGAACACCUUCCUCAUCACCACCCAUCACUCCACCUGCUUCGGAGCAACAGAGGAUUGAGCAUCA
B6: chr20:63196482:63196583:-|3pUTR|ENSG00000149658|msi1|total|mutant (ssRNA)
RNA: GGGAGUUCUACAGUCCGACGAUCUGAUUUUUGCCCAGAUGGAUCUGCAUUUAUUUGUACUUUUUCUAUGUAUUAUAAUCCUGCCGAAGUCACUAAUAAAGGAGUAUUUUUUUUGUCAGCUUAUCAAUCAGACUGAUCUAAUGUCAACAGAGGAUUGAGCAUCA
B7: chr16:55506527:55506628:+|3pUTR|ENSG00000087245|msi1|FALSE|unique (ssRNA)
RNA: GGGAGUUCUACAGUCCGACGAUCUAUCAGUUUUAAUGCUACUACUAACAAUGAACAGUAACAAUAAUAUCCCCCUCAAUUAAUAGAGUGCUUUCUAUGUGCAAGGCACUUUUCACGUGUCACCUAUUUUAACCUUUCCAACCACAACAGAGGAUUGAGCAUCA
B8: ENSG00000107863:be:win_4351|CDS|ENSG00000107863|bound_else_gene|NA|bound_elsewhere_windowed (ssRNA)
RNA: GGGAGUUCUACAGUCCGACGAUCCACAAUGAUACUAAAGAGGAGUCCAAAAAAGAAAGUGAGACACUGGGCAGAAAACAGAAGAUCAUCAUUGCCAAAGAAAACAGCACUAGGAAAGACCCCAGCACGACAAAAGAUGAAAAGCAACAGAGGAUUGAGCAUCA
B9: chr13:42886387:42888493:-|three_prime_utr|ENSG00000133106|control|control|control (ssRNA)
RNA: GGGAGUUCUACAGUCCGACGAUCCAUAUUUAAUCUCUACUGCCAGGGAAAUGCUACAUUAUUUUUCUAAUUGGAAGUAUAAUUAGAGUGAUGUUGGUAGGGUAGAAAAAGAGGGAGUCACUUGAUGCUUUCAGGUUAAUCAGACAACAGAGGAUUGAGCAUCA
B10: chr4:143221337:143221438:+|3pUTR|ENSG00000170185|unk|FALSE|unique (ssRNA)
RNA: GGGAGUUCUACAGUCCGACGAUCUUGAAAGGUAAUAGAUUUUCCAGAAGUAAAAUCUGAUGGUUCUAAAUCAAUCAAUGUGAUAGUUCAUUUUUAACUCUUAGAAGAAUUCAGAGGAAAUUAACCCAGCUAAGUAAAAAAUCUCAACAGAGGAUUGAGCAUCA
B11: chr1:46316673:46316776:+|3pUTR|ENSG00000173660|unk|FALSE|unique (ssRNA)
RNA: GGGAGUUCUACAGUCCGACGAUCUGUUUCUUAUUUGUGUAACUGUAAGUUCACAUGAACCUCAUGGGUUUGGCUUAGGCUGGUAGCUUCUAUGUAAUUCGCAAUGAUUCCAUCUAAAUAAAAGUUCUAUGAUCUGCAAACCUGCAACAGAGGAUUGAGCAUCA
B12: chrX:53645320:53645442:-|CDS|ENSG00000086758|unk|FALSE|unique (ssRNA)
RNA: GGGAGUUCUACAGUCCGACGAUCUUAUUGGCUUCCUCUGAUAUGCAAGUGGUGCUGGCAGUCCUCAAUCUCCUAUAUGUAUUUAGCAAAAGAUCAAACUACAUCACUCGUCUGGGAUCUGACAAGAGGACCCCGCUGCUAACUCAACAGAGGAUUGAGCAUCA
B13: chrX:101412715:101412817:+|CDS|ENSG00000126945|unk|total|mutant (ssRNA)
RNA: GGGAGUUCUACAGUCCGACGAUCGGGUAUGGAGGCUAUGAUGACUAUGGUGGCUAUAAUGAUGGAUAUGGCUUUGGGUCUGACCGAUUUGGAAGAGACCUCAAUUACUGUUUUUCAGGAAUGUCUGAUCACCGAUACGGAGAUCAACAGAGGAUUGAGCAUCA
B14: chr7:100033925:100034026:+|CDS|ENSG00000106261|msi1|total|mutant (ssRNA)
RNA: GGGAGUUCUACAGUCCGACGAUCCAGAGCUCGGACCUCACCAAGCAUCAGAGAAUUCACACGGGGGAGAAACCCUAUGAAUGCCGUGAAUGUGGAAAAGCUUUCAACCGAAACUCAUACCUGAUUUUGCAUCGGAGAAUUCACCAACAGAGGAUUGAGCAUCA
B15: chr12:123761472:123761573:+|3pUTR|ENSG00000185344|unk|total|mutant (ssRNA)
RNA: GGGAGUUCUACAGUCCGACGAUCAAUAAGGCAGUUUGAACGAACAGUCUUCCCACAGUCAGGCCAUUUUUGCUGAUUUGGUUCCGAAUUUUCAGAAAUACUCCGUACACUCCACCUGUUCUUUGAUGGGAAUAUCUAAGAAGGCAACAGAGGAUUGAGCAUCA
B16: chr20:2117184:2117286:+|CDS|ENSG00000125834|unk|FALSE|unique (ssRNA)
RNA: GGGAGUUCUACAGUCCGACGAUCGCUCCUGGGGACCUACAUUAAACAGGGGACUGAGAUCGUCCCUGUUGGUGAGGCGCUGCUAGAAAACCCAAAGAUGGAGUUGCACAUCCCCCAAAAACGCAGGACUUCCAUGUCUGAGGGCAACAGAGGAUUGAGCAUCA
B17: chr6:106663037:106663138:+|CDS|ENSG00000130348|msi1|FALSE|unique (ssRNA)
RNA: GGGAGUUCUACAGUCCGACGAUCAGCACAGAAAGUGAGACGCCUCAUUGCUAAUGACUUUGUAAAUGCUUUUAACUCUGGAGUAGAUGUCUUGCUAACUCCCACCACCUUGAGUGAGGCAGUACCAUACUUGGAGUUCAUCAACAACAGAGGAUUGAGCAUCA
B18: ENSG00000070961:be:win_1|CDS|ENSG00000070961|bound_else_gene|NA|bound_elsewhere_windowed (ssRNA)
RNA: GGGAGUUCUACAGUCCGACGAUCAUGGGCGACAUGGCAAACAACUCAGUUGCUUACAGUGGUGUGAAAAACUCUUUGAAGGAAGCUAAUCAUGAUGGAGACUUUGGAAUUACGCUCGCAGAGCUGCGGGCUCUCAUGGAGCUCCAACAGAGGAUUGAGCAUCA
B19: chr3:185917260:185917361:-|3pUTR|ENSG00000136527|msi1|FALSE|unique (ssRNA)
RNA: GGGAGUUCUACAGUCCGACGAUCUGGCAAAAAGCAACAAUAAACAGUUUGAUUUUUACUUUUCUUUCUAACAUAUCAAUGCUUAGCAGAACUAUUCAGAUUGUCAGUAGUAAAUUUAAAGACAAAUGCCCGUUUUCCUCCAGUCAACAGAGGAUUGAGCAUCA
B20: chr8:17299120:17299221:-|3pUTR|ENSG00000003987|unk|total|mutant (ssRNA)
RNA: GGGAGUUCUACAGUCCGACGAUCUCCUCAUUAUUUAAAAAUGCUAAACCUUGUAUCUCACUUUUUCUCUAACACUGAUUUAACCGCUAACGAGGCCGAAGCAACAUUCAUUCUCCUGGUCUUACAUAUGAAUUUAAGUAUCAGCAACAGAGGAUUGAGCAUCA
B21: chr12:21491601:21491717:-|CDS|ENSG00000004700|unk|FALSE|unique (ssRNA)
RNA: GGGAGUUCUACAGUCCGACGAUCGCUGCCUCCCAUAGCUCUAACUGAGGAACUGGAUUCUAUAACCAGUGAGCUACAUGCAGUAGAAAUUCAAAUUCAAGAACUUACGGAAAGGCAACAAGAGCUUAUUCAGAAAAAAAAAGUCAACAGAGGAUUGAGCAUCA
B22: chr9:130903550:130903651:-|3pUTR|ENSG00000130720|msi1|total|mutant (ssRNA)
RNA: GGGAGUUCUACAGUCCGACGAUCAAAUACCCGGCAUUAUGGGGACAGAGAGCAGGGGGCAGACAGCACCCCUGGAGUCCUCCCCGCAGAUCGUGGGGAACGUCAGGUCUCUCUGAGGUCAGGUCUGAGGCCAGUAUCCUCCAGCAACAGAGGAUUGAGCAUCA

The binders below were run against T1, UNK ZnF1-6 (called full-length) (assay: nsRBNS (natural sequence RNA bind-n-seq); RBNS binding buffer (assumed for nsRBNS): 25 mM Tris pH 7.5, 150 mM KCl, 3 mM MgCl2, 0.01% Triton X-100, 500 ug/ml BSA, 20 U/ml SUPERase-In, 4 C; UNK is unkempt and MSI1 is Musashi-1; names of the RNAs are library labels; protein concentration not given here; high values mean tight binding).

Going from B1 to B2, the binding signal rises from 0.548 enrichment R to 0.678 enrichment R.

Compared with B3, B4 is higher in binding signal: 0.389 enrichment R for the first, 0.427 enrichment R for the second.

First: B5
Second: B6
The binding signal of the first is higher: 0.772 enrichment R for the first, 0.665 enrichment R for the second.

First: B7
Second: B8
The binding signal of the first is higher: 0.763 enrichment R for the first, 0.687 enrichment R for the second.

Compared with B9, B10 is higher in binding signal: 0.481 enrichment R for the first, 0.783 enrichment R for the second.

First: B11
Second: B12
The binding signal of the first is lower: 0.574 enrichment R for the first, 0.899 enrichment R for the second.

Going from B13 to B14, the binding signal falls from 0.671 enrichment R to 0.595 enrichment R.

Going from B15 to B16, the binding signal rises from 0.271 enrichment R to 1.08 enrichment R.

Going from B17 to B18, the binding signal rises from 0.484 enrichment R to 0.508 enrichment R.

Going from B19 to B20, the binding signal rises from 0.751 enrichment R to 0.98 enrichment R.

Compared with B21, B22 is higher in binding signal: 0.594 enrichment R for the first, 0.72 enrichment R for the second.
